p53null 39C tox: selectivity test: cytotoxicity in p53 null cells, nonpermissive temperature. H1299 p53-null (neo) cells, 39C, ATPlite viability, 24 h. Potency, µM (doses to about 46.1 µM), without a hit: at the top dose activity, negative = cell killing, actives largely listed as cytotoxic. hit rate 0.97% among 55,000;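 note: 0% = DMSO only and -100% = full killing by 100 µM tamoxifen; nearly all actives have a fitted effect of over 50% in size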
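H1299 lung cancer cells, p53-null (H1299-neo) or expressing p53 A138V (H1299-p53A138V), were plated overnight at 37C, then exposed to compounds at up to 46 uM for 24 hr at 39C. Viability was read by ATP-based luminescence.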
S16 F2sN tox: toxic to S16 Pmp22-F2sN Schwann cells; Potency, µM (series often up to 57.5 µM), without a hit: top-dose activity change, negative = cytotoxicity, most hits filed as cytotoxic; hit rate 0.48% among 43,000; S16 Pmp22-F2sN Schwann cells viability, CellTiter-Glo, 24 h; note: nearly all actives have a fitted effect of over 65% in size
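Rat S16 Schwann reporter line, 24 h treatment with library compounds delivered at 23 nL per well. Cell viability by CellTiter-Glo luminescence.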
p53null 32C tox: selectivity test: cytotoxicity in p53 null cells, permissive temperature | H1299-neo p53 null cells, ATP luminescence, 24 h, 32C | Potency, µM (titrated, usually from 46.1 µM), for the others: at the top dose activity change, negative = cytotoxicity, actives largely listed as cytotoxic | hit rate 0.62% among 55,000 | AID 903;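 note: 0% = DMSO only and -100% = full killing by 100 µM tamoxifen; nearly all actives have a fitted effect of over 55% in size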
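ATP-content luminescence in p53-null H1299-neo cells after 24 h compound exposure (up to 46 uM) at 32C permissive temperature; 0% and 100% killing set by DMSO and 100 uM tamoxifen; Hill-equation AC50.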
SKOV3 invasion: ovarian cancer metastasis inhibition, 3D TME model; SKOV3ip1-GFP adhesion/invasion on 3D omental model, fluorescence; Potency, µM (doses to about 45.8 µM), inactives show at the top dose activity change, negative = inhibition, actives largely listed as inhibitors; hit rate 0.1% among 46,000;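 note: plate controls were DMSO wells for no effect and tomatine positive control wells for full effect; nearly all actives have a fitted effect of over 65% in size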
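A 3D layer of primary human omental fibroblasts, mesothelial cells, fibronectin and collagen I, grown 48 hr, received SKOV3ip1-GFP cells in serum-free medium plus compounds at 0.36-46 umol/L. After 2 hr RT and 16 hr 37 C, fixed adherent GFP cells were counted; normalized to DMSO and tomatine.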
pS6 MEF inh: reduces mTORC1 signaling in Tsc2 and p53 null MEF cells; Tsc2-/- p53-/- MEF, phospho-rpS6 immunofluorescence/PI, 24 h; Potency, µM (doses to about 38.3 µM), without a hit: at the highest dose activity change, negative = inhibition, most hits filed as inhibitors; hit rate 0.78% among 44,000; AID 493208;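 note: plate controls were DMSO for no effect and rapamycin for full effect; nearly all actives have a fitted effect of over 50% in size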
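Readout is phospho-S6 Alexa 488 signal normalized to PI per well, reported as % active cells with thresholds set from rapamycin (7.5 nM) and DMSO controls. Cells: Tsc2-/-, p53-/- MEFs, 24 hrs compound at 37 C; PI cell number serves as viability.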
PMP22 txn prim: modulates PMP22 transcription in S16 Schwann cells. S16 Pmp22-F2sN Schwann cells (luciferase reporters placed in the Pmp22 gene), FLuc/NLuc coincidence luminescence, 24 h. Potency, µM (series often up to 57.5 µM), inactives show at the highest dose activity change, negative = inhibition, most hits filed as inhibitors. hit rate 2% among 43,000; active = clear falling dose curves in both reporters; inconclusive = both reporters move, but less clearly or upward; inactive = either reporter flat; the % is the NLuc reporter signal
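S16(c9) Schwann cells with FLuc/NLuc coincidence reporter in the Pmp22 3' UTR; compounds pin-transferred, 24 h at 37C. Dual-luciferase read: FLuc first, then NLuc after Stop&Glo, each 10 min at room temperature.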
* marks the source's active call; other numbers are inactive results; i = inactive; u = inconclusive; x = no result given; [ ] = dose if it differs, or a comment. An excerpt weighted towards active compounds, which were near 3.1% of everything screened. Unless noted, calls come from the whole dose curve; as a rule, active = well fitted curve in the direction sought with a large enough effect; inconclusive = small, poorly fitted or top-dose-only effect, or another doubt; inactive = no such curve, though single readings can be large; an effect the other way counts as inactive or inconclusive. Unless noted, % is set by controls: 0 for no effect and ±100 for the full control effect; potency is the fitted concentration of half-maximal effect.

SMILES	p53null 39C tox	S16 F2sN tox	p53null 32C tox	SKOV3 invasion	pS6 MEF inh	PMP22 txn prim
Cc1ccc(N(CC(O)Cn2c3ccccc3c3ccccc32)S(=O)(=O)c2ccc(F)cc2)cc1 (stereo unspecified)	11.2µM*	u	60.9%	u	u	u
Cc1ccc(NC(=O)CSc2nnc3[nH]c(=O)cc(-c4ccccc4)n23)cc1Cl	u	5.4%	3.98µM*	-5.4%	-10.6%	u
O=C(O)C1=NC(C(=O)O)CC(C=CN2c3cc(O)c(OC4OC(CO)C(O)C(O)C4O)cc3CC2C(=O)O)=C1 (stereo unspecified)	x	x	x	-15.4%	x	x
CC(=O)NC(C)c1ccc(Oc2ccc(OC(C)C)cc2)cc1 (stereo unspecified)	x	x	x	-9.2%	x	x
CCN(CC)Cc1ccc2cc(COC(=O)Nc3ccc(C(=O)NO)cc3)ccc2c1	x	x	x	-4.0%	x	x
COc1cccc(-c2nnc(-c3ccc(C)o3)o2)c1	12.6µM*	x	12.6µM*	x	x	x
O=c1ccn([C@@H]2O[C@H](CO)[C@H](O)[C@H]2O)c(=O)[nH]1	x	x	x	-9.2%	x	x
CCN1CCC(N(Cc2ccc(F)cc2)C(=O)Nc2cccc(C(F)(F)F)c2)CC1	-20.5%	u	-16.8%	u	u	u
CCOc1ccccc1Nc1nc(-c2cccc(Cl)c2)c2c(n1)-c1ccccc1OC2	12.6µM*	3.9%	u	-7.7%	2.93µM*	-10.7%
NC(=O)Nc1cc(-c2cccc(F)c2)sc1C(=O)N[C@H]1CCCNC1	x	x	x	-20.6%	x	x
Cc1ccc(Cl)cc1N1CCN(CCNC(=O)Nc2ccc(Cl)cc2)CC1	20µM*	u	u	u	-29.0%	u
Cc1cccc(C2C=C(c3ccc(F)cc3)Nc3nc4ccccc4n32)c1 (stereo unspecified)	u	-26.8%	u	4.1%	-1.3%	u
CCCCNC(=O)CSc1c2c(nc3ccc(Cl)cc13)CCCC2	136.3%	39.8µM*	8.3%	3.2%	u	u
CCn1nnc2c(N3CCOCC3)nc(-c3ccc(NC(=O)Nc4ccc(C(=O)N5CCN(C)CC5)cc4)cc3)nc21	x	x	x	-16.1%	x	x
COc1ccc(CNC(=O)c2cc3c(-c4ccc(Cl)cc4)nn(C)c3s2)cc1	-6.7%	11.2%	9.0%	-25.6%	-12.6%	-5.4%
CCc1nnc(NC(=O)c2nc(S(=O)(=O)Cc3cccc(C)c3)ncc2Cl)s1	u	u	53.5%	12.6µM*	11.7µM*	9.46µM*
CC(=O)OCC(=O)[C@@]1(O)[C@H](C)C[C@H]2[C@@H]3C=C(C)C4=Cc5c(cnn5-c5ccccc5)C[C@]4(C)[C@@H]3[C@@H](O)C[C@@]21C	x	x	x	-1.9%	x	x
Cc1cccc(NC(=O)CSc2nc3c(sc4ccccc43)c(=O)n2CCCC(=O)NC2CCCC2)c1	-3.7%	7.7%	-6.9%	-5.0%	-11.4%	-28.5%
COc1cc(C2c3c(-c4cc(C)ccc4O)n[nH]c3C(=O)N2Cc2ccco2)cc(OC)c1OC (stereo unspecified)	5.5%	18.8%	25.9%	3.9%	8.2%	-12.1%
COc1ccc(Nc2nc(N)c3cc(OC)c(OC)cc3n2)cc1	u	u	u	u	18.5µM*	u
Cc1ccc(C)c(S(=O)(=O)NCC(c2ccco2)S(=O)(=O)c2ccc(F)cc2)c1 (stereo unspecified)	u	2.3%	39.0%	0.6%	7.36µM*	-4.9%
CCOc1cccc(C2CC(=O)Nc3cc4c(cc32)OCCO4)c1 (stereo unspecified)	7.4%	u	27.2%	-18.4%	20.7µM*	u
CCCCOC(=O)c1cccc(NC(=O)c2cc3ccccc3o2)c1	12.6µM*	-15.5%	10µM*	-25.1%	17.2%	u
O=C(O)c1ccc2nc(-c3cc4cccc(O)c4oc3=O)[nH]c2c1	u	u	10µM*	-8.1%	3.7%	-1.8%
Cc1cc(N2CCN(C)CC2)nc2ccc(NC(=O)Nc3cccc(Cl)c3)cc12	u	25.1µM*	0.8%	-10.4%	u	u
SMILES	p53null 39C tox	S16 F2sN tox	p53null 32C tox	SKOV3 invasion	pS6 MEF inh	PMP22 txn prim
CCOc1ccc(NC(=O)Cn2c(=O)n(CCCCCC(=O)NCc3ccccc3)c(=O)c3sccc32)cc1	-19.9%	20µM*	-12.8%	6.2%	u	u
CCOc1ccc(S(=O)(=O)Nc2nc3ccccc3nc2Nc2ccc(OC)cc2)cc1	15.1%	-0.7%	8.9%	-3.9%	5.6%	-10.0%
CCC1=Nc2cc(C(=O)NC3CCC(C)CC3)ccc2Sc2ccc(C)cc21 (stereo unspecified)	20.1%	-2.8%	21.8%	2.6%	u	5.66µM*
O=C1NC(=O)C(c2cnc3ccccn23)=C1c1cn2c3c(cccc13)CN(C(=O)N1CCOCC1)CC2	x	x	x	-12.1%	x	x
CN(CC=CC#CC(C)(C)C)Cc1cccc2ccccc12	x	x	x	-4.6%	x	x
CCn1c(C(=O)NCc2ccc(OC)cc2)cc2sc(Cl)cc21	14.2%	18.7%	u	-13.6%	-6.1%	3.8%
Cc1ccc(O)c(-c2n[nH]c3c2C(c2ccccc2F)N(Cc2ccco2)C3=O)c1 (stereo unspecified)	8.0%	u	60.2%	12.6µM*	-3.3%	u
C[C@]1(CO)CN(c2cc(C(=O)Nc3ccc4c(c3)-c3c(c(C(N)=O)nn3-c3ccc(F)cc3)CC4)c(Cl)cn2)C[C@@]1(C)CO	x	x	x	-0.4%	x	x
Cn1cnc(-c2cc3nccc(Oc4ccc(NC(=S)NC(=O)Cc5ccccc5)cc4F)c3s2)c1	x	x	x	7.6%	x	x
CNC(=O)[C@H](Cc1ccccc1)NC(=O)[C@H](CC(C)C)[C@H](CSc1cccs1)C(=O)NO	x	x	x	-10.5%	x	x
COc1ccc(N2CCN(C(=O)C(C)n3nc(C)c4sc5ccccc5c4c3=O)CC2)cc1 (stereo unspecified)	12.6µM*	11.7%	-20.3%	u	1.31µM*	u
CNC(=O)C1CCN(Cc2cc3ccccc3n2Cc2ccccc2C)CC1	5.5%	-23.3%	1.0%	-3.3%	-13.2%	u

Screening results deposited in PubChem by National Center for Advancing Translational Sciences (NCATS).
